The values that follow come from PubChem BioAssay (EPA / NIEHS).

Records with an inconclusive call do not appear. Activity calls are given as the source filed them. How the source made its calls, unless noted: active means hit-call score of the fitted dose curve at least 0.9, where 1 is the maximum; inactive means score below 0.9.

Assay [1] can be described thus: ATG_PBREM_CIS: Attagene CIS-FACTORIAL HepG2 Assay for human Phenobarbital-responsive Enhancer Module (PBREM) (AID 2282955). Conditions: HepG2 PBREM cis-reporter, Attagene multiplexed transcription; actives raise or lower the signal. The method in brief: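 HepG2 cells transiently transfected with multiple cis-regulated reporter units measure endogenous transcription factor activity; 24 h compound exposure. Reporter mRNA quantified by RT-PCR, fluorescent labelling, HpaI digestion and capillary electrophoresis; bidirectional fit versus DMSO.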

For assay [2], the target named is Paired box protein Pax-6 (Homo sapiens) (UniProt P26367). Put plainly: ATG_Pax6_CIS: Attagene CIS-FACTORIAL HepG2 Assay for human Paired Box 6 (PAX6) (AID 2282956). The conditions noted are these: HepG2 CIS-FACTORIAL PAX6 reporter transcription, RNA readout; actives raise or lower the signal. Put shortly: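 Read-out is reporter transcript level, measured by RT-PCR with fluorescent primer extension and capillary electrophoresis after 24 h dosing of transfected HepG2 cells. Activity in either direction fitted relative to DMSO control.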

Assay [3] can be described thus: ATG_PXRE_CIS: Attagene CIS-FACTORIAL HepG2 Assay for human Pregnane X Receptor Element (PXRE) (AID 2282957). Conditions: HepG2 Attagene CIS-FACTORIAL PXRE reporter, mRNA; actives raise or lower the signal. The method in brief:
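Bidirectional activity, baselined to DMSO, derived from reporter mRNA fluorescence (RT-PCR plus capillary electrophoresis) in HepG2 cells bearing cis-promoter reporter units, 24 h exposure.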

Assay [4] in a line: ATG_RORE_CIS: Attagene CIS-FACTORIAL HepG2 Assay for human RAR-related Orphan Receptor Element (RORE) (AID 2282959). Conditions: HepG2 Attagene cis-factorial RORE reporter, mRNA; actives raise or lower the signal. Put shortly:
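HepG2 cells carrying transiently transfected cis-regulated reporter units; RORE-driven reporter mRNA quantified 24 h post-dosing by RT-PCR, 6-FAM primer extension, HpaI digestion and capillary electrophoresis. Bidirectional fit versus DMSO.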

Assay [5] in a line: ATG_Sox_CIS: Attagene CIS-FACTORIAL HepG2 Assay for human SRY-box transcription factor (SOX) (AID 2282960). Conditions: HepG2 Attagene cis-factorial SOX reporter, mRNA; actives raise or lower the signal. Put shortly: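 HepG2 cells transiently transfected with multiple cis-regulated reporter units, then dosed for 24 h. Reporter mRNA quantified by RT-PCR, fluorescent labelling, HpaI digestion and capillary electrophoresis; bidirectional fit versus DMSO.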

Assay [6] is described as follows: ATG_SREBP_CIS: Attagene CIS-FACTORIAL HepG2 Assay for human Sterol Regulatory Element Binding (SREBP) (AID 2282962). The conditions noted are these: HepG2 Attagene cis-factorial SREBP reporter, mRNA; actives raise or lower the signal. The method in brief: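 Endogenous SREBP activity read as cis-element-driven reporter transcript in transiently transfected HepG2, 24 h post-dosing; quantified via RT-PCR plus capillary electrophoresis of fluorescent fragments. Gain or loss of signal fitted relative to DMSO baseline.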

The target of assay [7] is Signal transducer and activator of transcription 3 (Homo sapiens) (UniProt P40763). Put plainly: ATG_STAT3_CIS: Attagene CIS-FACTORIAL HepG2 Assay for human Signal Transducer and Activator of Transcription 3 (STAT3) (AID 2282963). Conditions: HepG2, Attagene cis-factorial STAT3 reporter transcription; actives raise or lower the signal. Put shortly: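 Cis-factorial format: endogenous transcription factors in HepG2 drive transfected reporter units. After 24 h treatment, reporter RNA was reverse-transcribed, amplified, FAM-labelled and HpaI-digested before CE analysis; activity scored in both directions against DMSO.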

Assay [8] is described as follows: ATG_TA_CIS: Attagene CIS-FACTORIAL HepG2 Assay for human TA Basal Promoter (AID 2282964). The conditions noted are these: HepG2 Attagene CIS-factorial TA basal promoter reporter; actives raise or lower the signal. The method in brief: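 HepG2 cells transiently transfected with multiple reporter units under cis promoter elements, reporting endogenous transcription factor activity; this endpoint tracks the TA basal promoter as background control. Reporter mRNA after 24 h dosing measured by RT-PCR/capillary electrophoresis; bidirectional fits versus DMSO.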

The nature of assay [9]: ATG_TCF_b_cat_CIS: Attagene CIS-FACTORIAL HepG2 Assay for human T-Cell-Factor with beta-catenin (TCF/b-cat) (AID 2282965). The conditions noted are these: HepG2 TCF/beta-catenin cis-reporter transcription, actives raise or lower the signal. The method in brief:
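Endogenous TCF/LEF activity read as reporter transcript level via RT-PCR and capillary electrophoresis fluorescence in transfected HepG2, 24 h exposure; gain or loss of signal fitted against DMSO controls.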

A short description of assay [10]: ATG_TAL_CIS: Attagene CIS-FACTORIAL HepG2 Assay for human TAL Basal Promoter (AID 2282966).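 Further: background control endpoint measuring basal TAL promoter reporter mRNA not a specific factor.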 Conditions: HepG2 Attagene cis-factorial TAL promoter reporter; actives raise or lower the signal. Put shortly: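 Human hepatoma HepG2 cells, transfected with promoter-regulated reporter units, were treated 24 h. Reporter transcript levels, measured through RT-PCR and capillary electrophoresis, were fitted for gain or loss relative to DMSO.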

Assay [11] in a line: ATG_TGFb_CIS: Attagene CIS-FACTORIAL HepG2 Assay for human Transforming Growth Factor (TGF) (AID 2282967). Conditions: HepG2 Attagene CIS TGFb reporter, mRNA transcription; actives raise or lower the signal. Put shortly: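 HepG2 cells transiently transfected with cis-promoter-driven multiple reporter units measure endogenous TF activity; reporter mRNA quantified at 24 h by RT-PCR, FAM labeling, HpaI digestion and capillary electrophoresis. Bidirectional fit vs DMSO.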

Assay [12] addresses Nuclear receptor subfamily 1 group I member 3 (Homo sapiens) (UniProt Q14994). Put plainly: ATG_CAR_TRANS: Attagene TRANS-FACTORIAL HepG2 Assay for human Constitutive Androstane Receptor (CAR) (AID 2282969; active means hit-call score of the fitted dose curve at least 0.9, where 1 is the maximum;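 further: activators raise reporter mRNA above DMSO so AC50 marks induction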). The conditions noted are these: HepG2 Attagene TRANS-FACTORIAL CAR reporter. The method in brief: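 Signal is reporter mRNA induction relative to DMSO, measured 24 h after dosing by RT-PCR with fluorescent primer extension and capillary electrophoresis. Human HepG2 liver cells carried transiently transfected chimeric NR-Gal4/GAL4-UAS reporter constructs.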

Assay [13] addresses Estrogen receptor (Homo sapiens) (UniProt P03372). Put plainly: ATG_ERa_TRANS: Attagene TRANS-FACTORIAL HepG2 Assay for human Estrogen Receptor alpha (ERa) (AID 2282970; active means hit-call score of the fitted dose curve at least 0.9, where 1 is the maximum). The conditions noted are these: HepG2 Attagene TRANS ERa GAL4 reporter, mRNA. Put shortly: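 Signal derives from fluorescence of labelled reporter PCR fragments separated by capillary electrophoresis. HepG2 cells transiently carrying multiple GAL4-UAS reporter units were treated 24 hours, and induction above DMSO baseline was fitted as activity.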

Assay [14] has as its target X-box-binding protein 1 (Homo sapiens) (UniProt P17861). The assay can be described thus: ATG_Xbp1_CIS: Attagene CIS-FACTORIAL HepG2 Assay for human X-box Binding Protein 1 (XBP1) (AID 2282972). The conditions noted are these: HepG2 XBP1 cis-element reporter, Attagene multiplex; actives raise or lower the signal. The method in brief:
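Reporter transcripts were quantified by RT-PCR with fluorescent primer extension and capillary electrophoresis after 24 h chemical exposure. Cells: transiently transfected HepG2 carrying cis-regulated reporter constructs; data fitted bidirectionally relative to DMSO.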

Assay [15] can be described thus: ATG_M_19_TRANS: Attagene TRANS-FACTORIAL HepG2 Assay for M19 Transcription Factor (Internal Marker) (AID 2282974; active means hit-call score of the fitted dose curve at least 0.9, where 1 is the maximum). Conditions: HepG2 Attagene TRANS-FACTORIAL M19 internal marker reporter. Put shortly: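 HepG2 transiently transfected with GAL4-UAS multiplex reporter constructs, exposed 24 h; reporter RNA quantified by RT-PCR, 6-FAM labeling, HpaI digestion and capillary electrophoresis; internal background marker fitted upward versus DMSO.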

A short description of assay [16]: ATG_VDRE_CIS: Attagene CIS-FACTORIAL HepG2 Assay for human Vitamin D Receptor Element (VDRE) (AID 2282968). Conditions: HepG2 VDRE cis-reporter transcription, actives raise or lower the signal. Put shortly: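 Measures endogenous factor activity through cis-element-driven reporter transcripts in transiently transfected HepG2. Cells are treated 24 h; reporter mRNA is quantified by RT-PCR and capillary electrophoresis; fitting is bidirectional.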

The target in assay [17] is Steroid hormone receptor ERR1 (Homo sapiens) (UniProt P11474). Put plainly: ATG_ERRa_TRANS: Attagene TRANS-FACTORIAL HepG2 Assay for human Estrogen-Related Receptor alpha (ERRa) (AID 2282971; active means hit-call score of the fitted dose curve at least 0.9, where 1 is the maximum). Conditions: HepG2 Attagene TRANS reporter, ERRa transactivation. Put shortly: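 Signal gain relative to DMSO for an ERRa-Gal4 chimeric receptor, read as reporter mRNA by RT-PCR/capillary electrophoresis. Human HepG2 liver cells, transient multiplex reporter transfection, 24 h chemical exposure.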

Assay [18] is described as follows: ATG_GAL4_TRANS: Attagene TRANS-FACTORIAL HepG2 Assay for GAL4 (Internal Marker) (AID 2282976; active means hit-call score of the fitted dose curve at least 0.9, where 1 is the maximum). The conditions noted are these: HepG2 Attagene TRANS GAL4 internal marker reporter. Put shortly: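 Liver HepG2 line bearing multiplexed GAL4-UAS reporter constructs; 24 h chemical treatment. Transcripts were quantified as fluorescent fragments on capillary electrophoresis after RT-PCR and HpaI cut, with activity fitted upward from DMSO.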

Assay [19] has as its target Transcription factor Sp1 (Homo sapiens) (UniProt P08047). Put plainly: ATG_Sp1_CIS: Attagene CIS-FACTORIAL HepG2 Assay for human Specificity Protein 1 (Sp1) (AID 2282961). The conditions noted are these: HepG2 Sp1 cis-reporter transcription, actives raise or lower the signal. Put shortly: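 HepG2 cells transiently transfected with multiplexed cis-regulated reporter constructs, chemical exposure 24 h. Reporter mRNA quantified by RT-PCR with capillary electrophoresis; bidirectional fit relative to DMSO.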

Paired box protein Pax-6 (Homo sapiens), sequence (P26367 whole entry, looked up): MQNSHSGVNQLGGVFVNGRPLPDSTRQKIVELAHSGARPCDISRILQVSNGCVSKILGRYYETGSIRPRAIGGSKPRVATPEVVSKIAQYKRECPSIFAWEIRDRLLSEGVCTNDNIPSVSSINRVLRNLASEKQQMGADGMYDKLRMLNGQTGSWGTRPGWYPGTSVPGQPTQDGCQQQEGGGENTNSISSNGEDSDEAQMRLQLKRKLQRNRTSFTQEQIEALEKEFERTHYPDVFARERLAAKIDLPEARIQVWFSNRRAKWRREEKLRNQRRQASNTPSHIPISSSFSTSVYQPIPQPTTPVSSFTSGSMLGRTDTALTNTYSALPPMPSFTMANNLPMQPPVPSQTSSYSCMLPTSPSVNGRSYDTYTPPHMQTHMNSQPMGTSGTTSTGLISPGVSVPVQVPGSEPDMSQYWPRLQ
X-box-binding protein 1 (Homo sapiens), sequence (P17861 whole entry, looked up): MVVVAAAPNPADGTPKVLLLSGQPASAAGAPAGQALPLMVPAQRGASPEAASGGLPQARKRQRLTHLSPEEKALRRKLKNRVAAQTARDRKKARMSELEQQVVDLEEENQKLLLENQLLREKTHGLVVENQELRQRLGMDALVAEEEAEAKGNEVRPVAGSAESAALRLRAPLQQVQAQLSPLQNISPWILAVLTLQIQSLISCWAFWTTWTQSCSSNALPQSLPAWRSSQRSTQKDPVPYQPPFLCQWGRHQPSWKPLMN
Estrogen receptor (Homo sapiens), sequence (P03372 whole entry, looked up, the tested form may be a part): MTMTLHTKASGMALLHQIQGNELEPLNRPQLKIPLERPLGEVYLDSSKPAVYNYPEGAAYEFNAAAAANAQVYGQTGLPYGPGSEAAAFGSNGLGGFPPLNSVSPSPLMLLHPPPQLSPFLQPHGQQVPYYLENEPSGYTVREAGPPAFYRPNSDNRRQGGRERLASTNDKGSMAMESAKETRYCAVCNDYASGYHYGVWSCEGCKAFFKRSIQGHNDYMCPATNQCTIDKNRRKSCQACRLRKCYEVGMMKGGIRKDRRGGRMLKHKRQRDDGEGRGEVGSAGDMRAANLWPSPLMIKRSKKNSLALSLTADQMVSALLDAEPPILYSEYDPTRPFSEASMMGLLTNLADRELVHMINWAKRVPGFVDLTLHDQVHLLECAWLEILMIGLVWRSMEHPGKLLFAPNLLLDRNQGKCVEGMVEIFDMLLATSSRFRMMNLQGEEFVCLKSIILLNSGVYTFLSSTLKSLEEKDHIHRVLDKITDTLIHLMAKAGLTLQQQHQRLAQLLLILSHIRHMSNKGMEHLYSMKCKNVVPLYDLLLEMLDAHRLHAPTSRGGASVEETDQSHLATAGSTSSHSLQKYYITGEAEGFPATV
Signal transducer and activator of transcription 3 (Homo sapiens), sequence (P40763 whole entry, looked up): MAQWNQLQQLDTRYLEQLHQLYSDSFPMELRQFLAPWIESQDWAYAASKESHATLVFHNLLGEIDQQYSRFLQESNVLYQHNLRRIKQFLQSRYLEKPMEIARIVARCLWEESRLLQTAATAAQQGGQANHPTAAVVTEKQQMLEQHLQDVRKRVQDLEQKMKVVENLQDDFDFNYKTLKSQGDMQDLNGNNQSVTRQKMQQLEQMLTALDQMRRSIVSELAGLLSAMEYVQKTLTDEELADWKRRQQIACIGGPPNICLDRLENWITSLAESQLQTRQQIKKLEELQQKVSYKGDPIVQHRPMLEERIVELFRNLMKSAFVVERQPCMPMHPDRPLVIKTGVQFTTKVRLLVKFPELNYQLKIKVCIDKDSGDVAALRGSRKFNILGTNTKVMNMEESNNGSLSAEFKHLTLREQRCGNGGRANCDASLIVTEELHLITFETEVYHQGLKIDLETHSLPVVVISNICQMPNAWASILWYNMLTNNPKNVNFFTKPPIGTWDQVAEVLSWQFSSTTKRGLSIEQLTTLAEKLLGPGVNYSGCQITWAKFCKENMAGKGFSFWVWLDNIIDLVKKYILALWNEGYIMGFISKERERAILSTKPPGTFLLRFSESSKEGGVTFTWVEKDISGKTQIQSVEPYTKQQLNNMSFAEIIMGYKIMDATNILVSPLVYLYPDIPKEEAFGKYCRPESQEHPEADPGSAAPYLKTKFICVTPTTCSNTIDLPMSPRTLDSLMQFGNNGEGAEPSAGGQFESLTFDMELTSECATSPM
Steroid hormone receptor ERR1 (Homo sapiens), sequence (P11474 whole entry, looked up, the tested form may be a part): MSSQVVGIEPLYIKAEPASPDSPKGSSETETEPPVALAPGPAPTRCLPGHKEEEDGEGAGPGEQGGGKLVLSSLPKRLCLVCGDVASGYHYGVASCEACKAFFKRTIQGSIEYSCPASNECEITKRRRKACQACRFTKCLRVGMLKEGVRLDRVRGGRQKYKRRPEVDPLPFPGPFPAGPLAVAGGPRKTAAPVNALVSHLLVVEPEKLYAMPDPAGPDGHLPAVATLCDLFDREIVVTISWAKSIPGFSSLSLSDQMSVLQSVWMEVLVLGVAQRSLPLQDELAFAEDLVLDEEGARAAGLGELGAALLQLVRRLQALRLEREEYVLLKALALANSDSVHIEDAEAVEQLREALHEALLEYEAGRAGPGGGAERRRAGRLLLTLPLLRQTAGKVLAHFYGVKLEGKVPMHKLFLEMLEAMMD
Transcription factor Sp1 (Homo sapiens), sequence (P08047 whole entry, looked up): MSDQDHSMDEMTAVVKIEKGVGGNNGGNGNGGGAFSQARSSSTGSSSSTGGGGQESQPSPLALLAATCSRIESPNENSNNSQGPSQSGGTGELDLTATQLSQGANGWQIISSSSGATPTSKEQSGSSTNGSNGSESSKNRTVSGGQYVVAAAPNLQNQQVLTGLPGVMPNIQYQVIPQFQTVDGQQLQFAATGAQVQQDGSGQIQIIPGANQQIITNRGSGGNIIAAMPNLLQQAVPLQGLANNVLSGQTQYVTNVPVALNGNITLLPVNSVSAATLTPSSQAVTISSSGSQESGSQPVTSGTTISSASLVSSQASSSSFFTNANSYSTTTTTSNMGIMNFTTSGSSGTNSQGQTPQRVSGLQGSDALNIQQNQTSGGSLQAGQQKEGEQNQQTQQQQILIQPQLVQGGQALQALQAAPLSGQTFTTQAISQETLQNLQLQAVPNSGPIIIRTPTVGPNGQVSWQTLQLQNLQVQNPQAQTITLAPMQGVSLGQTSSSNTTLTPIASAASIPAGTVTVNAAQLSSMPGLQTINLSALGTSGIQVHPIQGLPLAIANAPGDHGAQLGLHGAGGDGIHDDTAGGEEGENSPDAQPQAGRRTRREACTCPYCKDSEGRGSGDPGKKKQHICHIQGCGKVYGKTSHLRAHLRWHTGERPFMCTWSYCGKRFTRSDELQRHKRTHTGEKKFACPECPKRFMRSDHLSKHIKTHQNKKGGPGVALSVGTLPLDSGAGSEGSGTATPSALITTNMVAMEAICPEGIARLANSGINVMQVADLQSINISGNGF
Nuclear receptor subfamily 1 group I member 3 (Homo sapiens), sequence (Q14994 whole entry, looked up, the tested form may be a part): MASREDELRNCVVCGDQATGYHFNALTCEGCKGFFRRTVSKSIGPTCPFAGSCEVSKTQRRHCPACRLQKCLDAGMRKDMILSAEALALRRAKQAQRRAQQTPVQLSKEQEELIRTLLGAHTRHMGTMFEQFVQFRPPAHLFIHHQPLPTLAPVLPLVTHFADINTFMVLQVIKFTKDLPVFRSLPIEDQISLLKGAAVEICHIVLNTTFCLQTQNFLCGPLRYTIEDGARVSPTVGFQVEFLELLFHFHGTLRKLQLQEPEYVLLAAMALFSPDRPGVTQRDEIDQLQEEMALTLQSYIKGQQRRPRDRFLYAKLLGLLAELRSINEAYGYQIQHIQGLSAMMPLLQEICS

In the case of `CN(C)c1ccc2nc3ccc(=[N+](C)C)cc-3sc2c1`, the outcome in assay [1], in [2], in [4], in [5], in assay [6] and in [7] was inactive. Further, the outcome in [8], in [9], in assay [10], in assay [11], in assay [12] and in [13] was inactive. Besides, the molecule was called inactive in assay [14] and in assay [15]. Also, the AC50 in [3] is 3.95 µM (active).

Turning to `c1ccc2cnccc2c1`, the result in assay [1], in assay [2], in [4], in assay [5], in assay [6] and in assay [8] was inactive. The outcome in [9], in assay [10], in assay [11], in assay [16], in [13] and in [17] was inactive. For the same molecule, the result in assay [14], in assay [15] and in assay [18] was inactive. Besides, the AC50 in assay [3] was 27.6 µM (active).

As for `CC(=O)CC(=O)Nc1ccccc1C`, the result in assay [1], in assay [2], in assay [3], in [5], in assay [19] and in assay [6] was inactive. In addition, the outcome in [7], in assay [8], in assay [9], in assay [10], in assay [11] and in [16] was inactive. Also, the call in assay [12], in assay [17] and in assay [14] was inactive.

For `C[N+](C)(C)CCCNS(=O)(=O)C(F)(F)C(F)(F)C(F)(F)C(F)(F)C(F)(F)C(F)(F)C(F)(F)C(F)(F)F`, the outcome in assay [1], in assay [2], in assay [5], in [19], in assay [6] and in assay [7] was inactive. The call in assay [9], in [10], in [16], in assay [13], in assay [14] and in [18] was inactive. The AC50 in [3] was 41.7 µM (active); in assay [11] it was 60.6 µM (active).

Broadly, the AC50 is the concentration giving half of the maximal activity seen.
